Assay results: the supplement of paper PMC3334620
Over roughly 33,000 sequences, “E-score (-0.5 to 0.5)” has its median near -0.054; the highest 2% begin near 0.39. This is one part of a sample in which the highest values are shown more often than they occur.

Target: Ylr278c (UniProt Q05854)
Test: PBM E-score (8-mer binding enrichment) (E-score (-0.5 to 0.5)); higher = stronger / more preferred TF binding
Settings: protein concentration: 200 nM; construct: GST-DNA-binding domain
Protocol: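 Universal 'all 10-mer' protein binding microarrays (Agilent AMADID 015681) probed with GST-tagged S. cerevisiae TFs (full-length or DBD) made by in vitro transcription/translation (PURExpress), about 100-200 nM. Bound TF was detected with fluorescent anti-GST. Each ungapped 8-mer (which stands for itself and its reverse complement) is scored by the PBM enrichment score (E-score), a modified Wilcoxon-Mann-Whitney statistic from -0.5 to +0.5, computed with the Universal PBM Analysis Suite. Scale: above 0.35 generally sequence-specific binding.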

Sequence of UniProt Q05854 (Q05854 whole entry): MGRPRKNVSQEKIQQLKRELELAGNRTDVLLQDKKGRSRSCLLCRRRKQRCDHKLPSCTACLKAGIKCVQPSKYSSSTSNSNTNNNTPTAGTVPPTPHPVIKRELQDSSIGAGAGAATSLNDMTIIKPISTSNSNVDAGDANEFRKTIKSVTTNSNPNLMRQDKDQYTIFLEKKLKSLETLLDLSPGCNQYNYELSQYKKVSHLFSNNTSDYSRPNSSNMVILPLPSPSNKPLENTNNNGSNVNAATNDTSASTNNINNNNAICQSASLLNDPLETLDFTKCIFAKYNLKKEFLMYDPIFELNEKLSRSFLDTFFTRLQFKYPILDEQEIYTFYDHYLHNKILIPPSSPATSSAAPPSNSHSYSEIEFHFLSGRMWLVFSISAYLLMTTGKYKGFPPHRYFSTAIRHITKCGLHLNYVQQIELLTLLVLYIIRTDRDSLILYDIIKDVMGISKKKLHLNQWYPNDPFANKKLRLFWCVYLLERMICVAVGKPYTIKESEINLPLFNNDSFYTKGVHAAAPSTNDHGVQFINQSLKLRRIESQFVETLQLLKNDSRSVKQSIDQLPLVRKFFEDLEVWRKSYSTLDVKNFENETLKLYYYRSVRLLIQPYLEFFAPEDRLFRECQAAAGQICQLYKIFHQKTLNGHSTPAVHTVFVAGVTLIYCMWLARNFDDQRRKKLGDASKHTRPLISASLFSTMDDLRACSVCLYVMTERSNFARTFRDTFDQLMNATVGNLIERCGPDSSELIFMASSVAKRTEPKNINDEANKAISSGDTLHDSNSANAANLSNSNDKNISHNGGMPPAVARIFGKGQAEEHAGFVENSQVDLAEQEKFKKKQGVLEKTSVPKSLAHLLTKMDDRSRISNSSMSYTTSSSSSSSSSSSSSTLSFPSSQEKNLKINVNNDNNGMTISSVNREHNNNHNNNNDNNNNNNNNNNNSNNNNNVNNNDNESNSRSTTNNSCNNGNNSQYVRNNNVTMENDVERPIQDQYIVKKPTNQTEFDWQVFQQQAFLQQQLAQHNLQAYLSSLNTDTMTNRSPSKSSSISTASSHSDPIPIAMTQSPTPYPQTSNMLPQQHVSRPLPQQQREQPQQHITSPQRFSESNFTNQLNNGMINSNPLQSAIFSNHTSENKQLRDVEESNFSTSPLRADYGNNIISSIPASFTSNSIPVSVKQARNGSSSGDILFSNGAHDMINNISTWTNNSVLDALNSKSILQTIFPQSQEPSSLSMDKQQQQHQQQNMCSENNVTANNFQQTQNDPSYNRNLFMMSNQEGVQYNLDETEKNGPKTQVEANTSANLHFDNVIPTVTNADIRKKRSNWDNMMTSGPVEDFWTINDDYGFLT

Row | Sequence | PBM E-score
1 | TAAAGAAA | 0.0382
2 | GTCCGAAC | 0.401
3 | CTGAGGCC | 0.115
4 | CAGTGATC | -0.0716
5 | CTCCGAAG | 0.479
6 | CGTGAATA | -0.00311
7 | CTATCTGA | -0.328
8 | GCTCCGGA | 0.464
9 | CATCTTTA | -0.0964
10 | GCACCGTA | 0.0145
11 | ATTAACCG | 0.322
12 | CCGTTGTC | 0.233
13 | TCCGAGGA | 0.401
14 | AATGCCGA | 0.392
15 | GATTCGAA | 0.102
16 | CCCGCGGA | 0.409
17 | CGAGTTAC | -0.00574
18 | AGGAGGAG | -0.212
19 | CCGATTAA | 0.333
20 | GCCCGGAA | 0.423
21 | CGGGGGAA | 0.255
22 | TATCCACA | -0.144
23 | CGACGCGC | 0.21
24 | CGCCGGGC | 0.378
25 | AAAGCGAT | 0.0361

Row | Sequence | PBM E-score
26 | GCCTCGGA | 0.352
27 | GGGCCGAA | 0.198
28 | CATCCCCG | 0.396
29 | GGCGGACC | 0.413
30 | ATTCCTGG | -0.0751
31 | AAAAGCCT | -0.224
32 | CGTCGGAC | 0.397
33 | AACAAGCA | 0.0514
34 | CCACGGAG | 0.418
35 | CCTCGGCA | 0.25
36 | ATCTCCGA | 0.478
37 | AACTTCTG | -0.197
38 | GAGCTGGA | 0.0426
39 | AATCTCCT | 0.0721
40 | AGTCCAAA | -0.107
41 | AAGAGACT | -0.101
42 | TACATTCA | -0.223
43 | GAGCGCCC | 0.00794
44 | AGTAGATG | -0.0703
45 | GTCACGAA | -0.0546
46 | AGTCTTTG | -0.289
47 | AAATCCGG | 0.474
48 | ATACGCTC | 0.00427
49 | CCCCGTGC | 0.295
50 | CGCGCTTA | 0.0847

Row | Sequence | PBM E-score
51 | ACTAGAAT | -0.0455
52 | AGCCGCAT | 0.105
53 | CGAATGTC | 0.101
54 | ACTATTGC | 0.0531
55 | AGCCCTTA | -0.232
56 | GTCCGTCA | 0.289
57 | GAGTCGAC | 0.00525
58 | GCTCCGCC | 0.382
59 | ATATCGGG | 0.313
60 | CTCCGTGA | 0.425
61 | TAAGAGTA | -0.0846
62 | CAGCGGAG | 0.408
63 | ATCCGAAA | 0.368
64 | CCCTCCCA | 0.0446
65 | CGTATCAG | 0.0563
66 | ATCCGCGA | 0.253
67 | CGTCCGAG | 0.296
68 | AGCAGACG | -0.00216
69 | GATCTGGC | 0.0483
70 | ACCGGCGC | 0.351
71 | ACGGAACG | 0.271
72 | GCCCGACA | 0.216
73 | CGGCGGAG | 0.461
74 | GGACTTAC | 0.305
75 | GTATCGGA | 0.431

Row | Sequence | PBM E-score
76 | AGAGTCGC | -0.14
77 | CATGTCCG | 0.384
78 | AAAGCCTA | -0.184
79 | GAGCCGGA | 0.407
80 | CTCCGGCA | 0.469
81 | GTCCGTGA | 0.278
82 | CCGGACAC | 0.371
83 | ATCCGCAT | 0.263
84 | CTCCGGGA | 0.468
85 | GCCGAACA | 0.21
86 | ATCCGAGA | 0.299
87 | ACCTCCTG | -0.253
88 | CGTTCCGA | 0.288
89 | AATTCTCC | 0.407
90 | ATTGACCA | -0.196
91 | ACTCCGAG | 0.478
92 | AGGAGTAG | -0.00627
93 | GCTCAGGA | -0.173
94 | GGCTCGGA | 0.38
95 | CGGAGGCC | 0.42
96 | GATTCCAA | -0.116
97 | GCCGCGAA | 0.233
98 | TACCCCGA | 0.411
99 | GCCGCAGA | 0.143
100 | TAGCTAGA | -0.285

Row | Sequence | PBM E-score
101 | TCCTTGAA | -0.227
102 | CTGGTTGC | 0.123
103 | ATGGCCAT | 0.0373
104 | CGCCGGTC | 0.388
105 | CCATCGGA | 0.415
106 | TCCCGAAA | 0.238
107 | CAAGCCGG | 0.263
108 | CGCTTCTC | 0.168
109 | AATAGATA | -0.126
110 | GAAAGCAA | 0.145
111 | CTGAGCAG | -0.238
112 | TAATGGGA | -0.256
113 | GGGGAGAC | 0.0986
114 | GTACTGCA | -0.0765
115 | ATCGCCAT | -0.0309
116 | GGGATGAC | 0.0341
117 | CGAACTGC | 0.0356
118 | GACCGGGA | 0.359
119 | AGTCGGAA | 0.408
120 | GTCGGGAA | 0.201
121 | AGGAGCAA | -0.0147
122 | CGGCCGTA | 0.225
123 | CGCTTTCC | 0.143
124 | ATCCGGCC | 0.399
125 | CACGGAAC | 0.276

Row | Sequence | PBM E-score
126 | CCCGGCGC | 0.338
127 | CAGCTCCG | 0.426
128 | CATTTCCG | 0.406
129 | CGCCGGAA | 0.432
130 | ACTCCAGG | 0.00347
131 | AGTCTTGA | -0.247
132 | ATGACGAG | -0.153
133 | CCGATCGA | 0.226
134 | AAAATCCG | 0.451
135 | CCGGATAG | 0.347
136 | CACGCGAC | -0.0553
137 | GTACTAGA | -0.178
138 | GTGTACGA | -0.00044
139 | AATTTGAG | -0.15
140 | ATTTGAGC | -0.102
141 | ACACAAGA | -0.0979
142 | AGAGATTG | -0.112
143 | GTCAACAA | -0.23
144 | CAGTAGCG | 0.0152
145 | TCACGGAA | 0.324
146 | TCTACCCA | -0.14
147 | CGTCCGTA | 0.189
148 | ACATCCGT | 0.162
149 | CGGAAGTC | 0.396
150 | AGATCGGG | 0.222

Row | Sequence | PBM E-score
151 | AAATCCCG | 0.426
152 | AATCGGAT | 0.384
153 | ACGGAAAA | 0.346
154 | AGTCAGTA | 0.00611
155 | AAGGAGAT | 0.0883
156 | CCTCGGAC | 0.374
157 | ATACCCCC | 0.0218
158 | CATCGGTA | 0.261
159 | AGCTCCGG | 0.458
160 | AGGACATA | -0.278
161 | GCCCCCGA | 0.0674
162 | GACTCCAA | -0.221
163 | CAGGAACG | -0.153
164 | CTCGATGA | -0.12
165 | CTCCCGGC | 0.356
166 | GGAAGTTA | 0.204
167 | CCGGAATC | 0.435
168 | CAGGTTCC | 0.0369
169 | GGACACCA | 0.0663
170 | ACCCGGTC | 0.202
171 | GTCCCAGA | -0.235
172 | GACAGTCC | 0.0326
173 | CGACCGGA | 0.409
174 | ATGGAGAC | -0.103
